TDP1 cell noCPT: qHTS for Inhibitors of human tyrosyl-DNA phosphodiesterase 1 (TDP1): qHTS in cells in absence of CPT | DT40 Tdp1-/- hTDP1 cells, no CPT, ATP luminescence, 48 h | Potency, µM (top dose mostly 46.2 µM), for inactives: at the highest dose activity change, negative = growth inhibition, actives largely listed as inhibitors | 15% of 420,000 active; note: potency is the fitted concentration of half-maximal effect; nearly all actives have a fitted effect of over 55% in size
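Seeded 400 DT40-hTDP1 cells/well (vehicle DMSO, no 20 nM CPT); pinned compounds; ≥48 hr at 37 °C; CellTiter-Glo luminescence as viability measure.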
HT1080NT lethal: kills 2HG-producing HT-1080-NT fibrosarcoma cells; HT-1080-NT fibrosarcoma viability, CellTiter-Glo ATP luminescence, 48 h; Potency, µM (doses to about 46.1 µM), inactives show at the highest dose activity, negative = less viability, usual class: cytotoxic; 1.6% of 360,000 active; AID 686970;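 note: NT is the 2HG producing partner of a matched IDH1 knockdown line; potency is the fitted concentration of half-maximal effect; 0% = DMSO-treated cells and -100% = media-only wells without cells; nearly all actives have a fitted effect of over 55% in size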
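Viability by CellTiter-Glo luminescence after 48 h compound exposure at 37C of HT-1080-NT cells (750/well, RPMI, 5% FBS). % activity scaled between DMSO wells and medium-only wells, then curve-fitted and categorized by curve class.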
DT40 TDP1 CPT: growth inhibition of DT40 Tdp1-/-;hTDP1 cells with camptothecin (screen for TDP1 inhibitors); chicken DT40 Tdp1-/-;hTDP1 cells + 20 nM CPT, ATP luminescence, 48 h; Potency, µM (highest dose often 46.2 µM), for the others: at the top dose activity change, negative = growth inhibition, hits mostly inhibitors; 12% of 420,000 active; note: potency is the fitted concentration of half-maximal effect; nearly all actives have a fitted effect of over 55% in size
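Chicken DT40 Tdp1-/- cells complemented with human TDP1, 400 cells/well, exposed to compounds plus 20 nM camptothecin for at least 48 h at 37 C; viability read as ATP content by CellTiter-Glo luminescence.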
IL-1B inflam inh: blocks inflammasome-driven IL-1 beta release | THP-1 LPS/ATP IL-1B secretion, AlphaLISA, 16 h; active compounds read low | 4.7% of 360,000 active | activity change, % at 57.5 µM | AID 743279; in the data active = activity change below about -50%; inconclusive = mostly about -30% to -49%
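THP-1 cells pretreated 1 hr with compounds (up to 57.5 uM final), then stimulated with LPS (250 ng/mL final) plus ATP (1.25 mM final); secreted IL-1B measured by AlphaLISA after 16 hr, decreased signal indicating inhibition.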
HT1080 IDH1KD tx: kills HT-1080 cells with IDH1 knockdown; AID 686971; HT-1080 IDH1 knockdown viability, ATP luminescence, 48 h; Potency, µM (doses to about 46.1 µM), for inactives: at the top dose activity, negative = toxicity, hits mostly cytotoxic; 2% of 360,000 active;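 note: potency is the fitted concentration of half-maximal effect; 0% = DMSO wells and -100% = cell-free medium wells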
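% activity derives from luminescence (CellTiter-Glo), normalised to DMSO and no-cell wells. HT-1080-IDH1KD cells, 750/well, had 48 h compound exposure at 37 °C.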
* marks the source's active call; other numbers are inactive results; ? = inconclusive; . = not tested or not shown; [ ] = dose if it differs, or a comment. Most compounds without a hit are left out; they make up all but 19% or so of the library. Unless noted, calls come from the whole dose curve; as a rule, active = well fitted curve in the direction sought with a large enough effect; inconclusive = small, poorly fitted or top-dose-only effect, or another doubt; inactive = no such curve, though single readings can be large; an effect the other way counts as inactive or inconclusive. Unless noted, % is set by controls: 0 for no effect and ±100 for the full control effect.

SMILES | TDP1 cell noCPT | HT1080NT lethal | DT40 TDP1 CPT | IL-1B inflam inh | HT1080 IDH1KD tx
S=C(NCCCc1cnc[nH]1)NCCCN(CCc1ccccc1)c1ccc(Br)cn1 | 8.91µM* | . | 10µM* | . | .
O=C(CCNS(=O)(=O)c1cccc2nonc12)N1CCN(c2cccc(Cl)c2)CC1 | 11.6µM* | -10.9% | ? | -11.6 | -8.2%
C/C=C/c1ccc(OCCCCNCc2ccco2)c(OC)c1 | ? | -29.5% | 25.9µM* | -58.1* | ?
CCCN(CCC)CC(O)Cn1c2ccccc2c2ccccc21 (stereo not drawn) | ? | -3.4% | ? | -75.2* | 5.6%
CN(C)S(=O)(=O)c1cccc(NC(=O)COc2ccccc2C(=O)NCc2ccccc2)c1 | ? | -5.0% | 16.4µM* | -7.3 | -0.2%
CCOC(=O)C1(CCCc2ccccc2)CCN(Cc2ccn[nH]2)CC1 | ? | -16.8% | ? | -14.6 | ?
S=C(NCc1ccncc1)Nc1ccc(Cl)c(Cl)c1 | ? | -21.1% | ? | -60.7* | ?
O=C(CSc1ccc2ccccc2c1Br)Nc1cccc(S(=O)(=O)NC2=NCCCCC2)c1 | ? | 18.4µM* | -28.2% | -22.4 | 16.4µM*
O=[N+]([O-])c1cccc(/C=C/c2ccc3cccc(O)c3n2)c1 | 3.66µM* | ? | 4.61µM* | 41.7 | ?
CSc1nc2ncc3c(n2n1)CC1c2ccccc2CCN1C3=O (stereo not drawn) | ? | 18.8% | ? | -20.6 | 3.5%
CC(C)(C)[C@H]1COC(=O)[C@H](NC(=O)OCC2c3ccccc3-c3ccccc32)C/C=C\C[C@@H](CC(=O)N[C@H](CO)Cc2ccccc2)C(=O)N1 | 8.2µM* | -20.6% | 7.31µM* | 7.8 | 0.9%
C/C(CC(=O)Nc1c(Cl)cccc1C(F)(F)F)=N\NC(=O)c1cnccn1 | 2.6% | -12.9% | ? | -1.5 | -0.7%
O=C(NCC(=O)N(c1ccccc1F)C(C(=O)NC1CCCC1)c1cccnc1)c1ccco1 (stereo not drawn) | 15.9% | 1.5% | 9.8% | 25.7 | 12.8%
Cc1nn(Cc2ccc(Cl)cc2)c(C)c1NC(=O)/C=C/c1cnn(C)c1 | ? | -0.4% | ? | -0.1 | 0.9%
Cc1cccc(OC(C)C(=O)NCc2ccc(S(N)(=O)=O)cc2)c1 (stereo not drawn) | -15.7% | 6.9% | 0.4% | 28.2 | 16.6%
O=C(O)C(NC(=O)c1ccccc1)=C(Cl)Cl | -1.2% | 10.1% | 1.2% | -12.3 | 23.9%
O=C1CCCCC1(c1ccccc1)c1ccccc1 | -13.2% | 7.1% | -18.4% | 28.9 | 14.2%
OCC1(Cc2ccc(F)cc2)CCCN(Cc2ccc(F)cc2Cl)C1 (stereo not drawn) | 25.9µM* | ? | -22.9% | -2.7 | ?
C[C@@H]1CN([C@@H](C)CO)C(=O)c2cc(Br)cnc2O[C@@H]1CN(C)Cc1ccc(Oc2ccccc2)cc1 | 16.4µM* | -13.8% | -1.3% | -51.6* | -18.0%
COCc1cc(=O)n2[nH]cc(-c3ccccc3)c2n1 | ? | -5.1% | ? | 2.0 | -27.1%
O=C(COc1ncnc2ccccc12)NCC1CCCO1 (stereo not drawn) | -10.8% | -0.5% | 1.5% | 0.0 | 11.9%
Cc1ccc(Cc2c(-c3ccc(C)cc3)nc3c(C)cc(Br)cn23)cc1 | 16.4µM* | ? | 16.4µM* | 0.0 | -29.7%
CCCCCNC(=O)C(C1CC1)n1c(=O)c(-c2ccco2)nc2ccccc21 (stereo not drawn) | 13µM* | -11.2% | 14.6µM* | 15.1 | 3.4%
Cc1nc2c(-c3ccc(F)cc3)c(C)nn2c(C)c1CCC(=O)N1CCC(Cc2ccccc2)CC1 | 23.1µM* | -1.1% | ? | -11.0 | -11.1%
CCOc1ccc(NC(=O)CCCc2nc(-c3cccc(OC)c3)no2)cc1 | 20.6µM* | . | ? | . | .
Cc1cc(C)c(C(=O)/C=C/C=C/c2ccccc2)c(=O)[nH]1 | -28.1% | -3.5% | -22.6% | -79.5* | -3.3%
COc1ccc(C2CCCN2CC(O)COc2ccccc2C(C)C)cc1 (stereo not drawn) | 13µM* | 20.6µM* | 23.1µM* | ? | 20.6µM*
COc1ccc(C2C(C#N)=C(N)Oc3cc(O)ccc32)cc1 (stereo not drawn) | -8.2% | -1.5% | -7.8% | ? | 1.3%
CCC1(C)COC2(OC1)C(=O)Nc1ccccc12 (stereo not drawn) | -19.5% | -0.2% | -2.7% | -51.4* | -2.8%
O=C(NC1CCCCC1)C(C1CC1)n1c(=O)c(-c2ccco2)nc2ccccc21 (stereo not drawn) | 10.3µM* | 1.8% | ? | 1.5 | -1.3%

Assay outcomes as filed in PubChem BioAssay.
